Measured values: PubChem BioAssay
Calls of active or inactive are those of the source. Unless noted, how the calls were made is not given here.

Experiments:
[1] = test system: Wnt5a (protein binding on small-molecule microarray); test: Wnt5a binders on small-molecule microarray, primary screen, biophysical, 635/667 nm fluorescence (AID 1142); details: 635 nm fluorescence, higher = more signal;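 further: fluorescence read at 667 nm with signal to noise per printed feature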
[2] = cell viability in Huh7 cells, primary screen, cytotoxicity control for HCV replication inhibitor project, CellTiter-Glo luminescence, basal, 48 h (AID 1143); details: Huh7 HCV replicon, higher = more signal, called active from +8 up or from −8 down;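 further: Huh7 hepatoma cells carrying a hepatitis C replication reporter with no stimulus; test concentration not given here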
[3] = P. aeruginosa biofilm formation inhibitors, primary screen, PAO1 strain, BacTiter-Glo luminescence, LB-PBS (AID 1144); details: 12 h, higher = more signal
[4] = CREB reporter modulators without forskolin, primary screen, cell-based, PC12, CRE-LacZ reporter, unstimulated (AID 1145); details: no forskolin, luminescence, 4.5 h, higher = more signal, called active from +8 up or from −8 down
[5] = CREB reporter modulators under forskolin, primary screen, cell-based, PC12, CRE-LacZ reporter, forskolin-stimulated (AID 1146); details: luminescence, 4.5 h, higher = more signal, called active from +8 up or from −8 down;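 further: PC12 cells with 6xCRE LacZ reporter stimulated by forskolin 10 µM; beta-galactosidase reporter signal reflecting CREB driven transcription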
[6] = biological target: Streptavidin (Streptomyces avidinii) (UniProt P22629); test: streptavidin binders on small-molecule microarray, primary screen, artefact control for SMM compound annotation, biophysical, 635/667 nm fluorescence (AID 1147); details: streptavidin binding, higher = more signal;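 further: signal reflects streptavidin binding to arrayed compounds as a control protein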
Streptavidin (Streptomyces avidinii), sequence (P22629 whole entry, looked up): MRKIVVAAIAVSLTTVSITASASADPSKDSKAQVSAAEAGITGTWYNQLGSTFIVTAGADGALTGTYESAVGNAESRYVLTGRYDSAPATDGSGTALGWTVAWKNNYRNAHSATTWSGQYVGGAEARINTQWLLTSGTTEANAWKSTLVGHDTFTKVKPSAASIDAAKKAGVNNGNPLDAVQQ

[7] = small-molecule binders of probe aInhba, primary screen, biochemical, small-molecule microarray, 635/667 nm fluorescence (AID 1148); details: higher = more signal;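 further: score merges 667nm spot fluorescence with signal-to-noise for antibody binding to printed compounds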
Torsin-1A (Homo sapiens) [8] = biological target: Torsin-1A (Homo sapiens) (UniProt O14656); test: torsin A binders from cell lysate, primary screen, small-molecule microarray, wild-type, 635/667 nm (AID 1149); details: COS7 hTOR1A-WT lysate, 635 nm fluorescence, higher = more signal
Torsin-1A (Homo sapiens), sequence (O14656 whole entry, looked up): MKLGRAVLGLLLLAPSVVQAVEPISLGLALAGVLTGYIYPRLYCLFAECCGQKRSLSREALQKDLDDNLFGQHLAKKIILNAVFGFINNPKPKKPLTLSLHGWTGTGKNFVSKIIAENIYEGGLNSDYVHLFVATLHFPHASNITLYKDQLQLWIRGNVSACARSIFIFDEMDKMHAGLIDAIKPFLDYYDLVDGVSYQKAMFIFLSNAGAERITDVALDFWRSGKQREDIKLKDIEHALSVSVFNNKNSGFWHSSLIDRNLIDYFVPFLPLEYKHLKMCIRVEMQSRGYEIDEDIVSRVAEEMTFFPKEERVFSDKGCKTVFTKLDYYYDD

Torsin-1A (Homo sapiens) [9] = biological target: Torsin-1A (Homo sapiens) (UniProt O14656); test: small-molecule binders of mutant TOR1A in lysate, primary screen, cell lysate, small-molecule microarray, COS7 lysate, 635/667 nm fluorescence (AID 1150); details: COS7 hTOR1A mutant lysate, 635 nm fluorescence, higher = more signal;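 further: score pools 667 nm emission and signal to noise measuring lysate protein binding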
[10] = test system: Sonic hedgehog protein (Shh); test: small-molecule binders of Shh protein, primary screen, biochemical, small-molecule microarray, 635/667 nm fluorescence (AID 1151); details: small-molecule microarray binding, 635 nm fluorescence; higher = more signal;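 further: Shh protein binding to compounds spotted on small-molecule microarray slides; score combines spot fluorescence intensity with signal-to-noise across triplicate slides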

SMILES | composite z-score [1] | z-score [2] | z-score [3] | z-score [4] | z-score [5] | composite z-score [6] | composite z-score [7] | composite z-score (Torsin-1A (Homo sapiens) [8]) | composite z-score (Torsin-1A (Homo sapiens) [9]) | composite z-score [10]
CC(C)CN1C(=O)[C@@]2(c3ccc([N+](=O)[O-])cc3)CC(=O)N(C3CCCCC3)[C@@H]2c2ccc(CO)cc21 | -0.409 | -0.159 (inactive) | -0.927 (inactive) | -0.502 (inactive) | 0.241 (inactive) | -0.471 | -0.237 | -1.32 | -1.67 | -0.939
C#CCOc1ccc(C[C@@H](C(=O)OC)N(CC#C)[C@@H](/C=C/C2CC2)[C@H](O)Cc2ccccc2)cc1 | -0.589 | -2.59 (inactive) | 0.803 (inactive) | 14.9 (active) | 1 (inactive) | -0.57 | -0.183 | -1.18 | -0.489 | -0.34
C=CCNC(=O)[C@@H]1[C@H]2C(=O)O[C@H](c3ccccc3)[C@H](c3ccccc3)N2[C@H](c2ccc(OCCO)cc2)[C@@]12C(=O)N(C(=O)OCCOC)c1ccc(C#CCC(C(=O)OC)C(=O)OC)cc12 | 0.486 | -2.47 (inactive) | 0.975 (inactive) | 0.208 (inactive) | -0.208 (inactive) | 0.386 | 0.322 | 0.126 | 0.681 | 1.09
COC(=O)[C@@]1(Cc2ccccc2)[C@H]2c3cc(C(=O)N(C)C)n(Cc4ccc(OC)c(OC)c4)c3C[C@H]2CN1C(=O)c1ccccc1 | 1.15 | -2.81 (inactive) | 0.655 (inactive) | 0.394 (inactive) | 0.786 (inactive) | 1.43 | 0.498 | 0.406 | 1.16 | -0.735
CCOc1ccc(N2C(=O)CSC2c2cccc([N+](=O)[O-])c2)cc1 (stereo not given) | 0.124 | -0.689 (inactive) | -0.245 (inactive) | -0.0243 (inactive) | -1.34 (inactive) | 0.804 | -0.0448 | 0.331 | 0.731 | 0.0304
[N-]=[N+]=Nc1ccccc1C[C@@]1(C(=O)N2CCCCC2)N=C(c2ccc(OCCCO)cc2)O[C@@H]1c1ccccc1N=[N+]=[N-] | 0.648 | -5.13 (inactive) | 0.989 (inactive) | 0.801 (inactive) | -0.929 (inactive) | 1.33 | 0.404 | 0.46 | 0.585 | 0.248
NC(=O)[C@@H]1[C@H]2C(=O)O[C@H](c3ccccc3)[C@H](c3ccccc3)N2[C@H](c2ccc(O)cc2)[C@@]12C(=O)Nc1ccc(C#CC3=CCCCC3)cc12 | 0.0867 | -5.11 (inactive) | 0.403 (inactive) | 1.17 (inactive) | 0.117 (inactive) | -0.102 | 0.468 | 0.558 | 0.281 | 2
COc1cc2c(cc1O)C(c1cccs1)N(Cc1cccc(OC(F)(F)F)c1)CC2 (stereo not given) | -0.189 | -4.65 (inactive) | 0.284 (inactive) | -0.644 (inactive) | -0.73 (inactive) | 0.403 | -0.0762 | 0.288 | 0.0814 | 0.251
O=C(CS)NCCCCCNC(=O)[C@H]1C[C@H]2C(=O)NCC(=O)N2[C@H]1c1cccc(OCCO)c1 | -0.341 | -0.466 (inactive) | -0.218 (inactive) | -1.48 (inactive) | 0.0277 (inactive) | -1.05 | -0.217 | -0.181 | -0.0418 | 0.27
C=C(CCCC)/C(=C/C[C@H](OC(C)=O)c1ccccc1OCCO)c1cnc2ccccc2c1 | 0.382 | -1.45 (inactive) | 0.489 (inactive) | 4.07 (inactive) | 0.55 (inactive) | 0.36 | -0.157 | 0.0711 | 0.878 | 1.49
C[N+](C)(C)CCCC[C@@H]1NC(=O)[C@H]2C[C@@H](C(=O)NCCCCCCNC(=O)CS)[C@@H](c3ccc(O)cc3)N2C1=O | -0.195 | -0.798 (inactive) | -0.15 (inactive) | -0.947 (inactive) | -0.549 (inactive) | -1.48 | -0.024 | 2.12 | 1.3 | 0.801
O=C1OCCC/C=C\[C@H]2OC34C=CCN(c5ccc6ccccc6c5)C(=O)[C@H]3N(CCCCCO)C(=O)[C@@H]4C12 (stereo not given in full) | -0.591 | 0.123 (inactive) | 2.33 (inactive) | 0.601 (inactive) | 0.106 (inactive) | -0.773 | -0.209 | -2.04 | -1.51 | -0.0295
C=CCNC(=O)[C@H]1[C@@H]2C(=O)O[C@@H](c3ccccc3)[C@@H](c3ccccc3)N2[C@@H](c2ccc(O)cc2)[C@]12C(=O)Nc1ccc(C#CCCO)cc12 | -0.169 | 0.0368 (inactive) | 0.722 (inactive) | 0.452 (inactive) | -0.67 (inactive) | -0.374 | -0.152 | -0.944 | -0.187 | 0.717
NC(=O)[C@@]1(Cc2ccccc2)N=C(c2ccc(OCCCO)cc2)O[C@H]1c1ccccc1 | 0.677 | -1.51 (inactive) | -0.657 (inactive) | 1.37 (inactive) | -0.382 (inactive) | 0.924 | 0.196 | 1.07 | 0.601 | -0.558
COC(=O)[C@@]1(Cc2ccc(F)cc2)[C@H]2c3cc(C(=O)N(C)C)n(Cc4ccc(C)o4)c3C[C@H]2CN1C(=O)c1ccccc1 | 0.798 | -2.07 (inactive) | -0.927 (inactive) | 0.387 (inactive) | -0.554 (inactive) | -0.649 | 1.7 | 4.51 | 4.51 | -0.81
CN1C(=O)C2C=CC(C(O)c3ccccc3)N(N3CCCCC3)C2C1=O (stereo not given) | 0.691 | 0.573 (inactive) | -0.127 (inactive) | 0.819 (inactive) | 0.584 (inactive) | 0.479 | 0.0301 | 0.305 | 1.14 | -0.689
O=C(NCc1ccccc1)[C@@H]1c2ccccc2C(=O)N(C2Cc3ccccc3C2)[C@H]1c1ccc(CO)cc1 | 0.303 | -0.746 (inactive) | 0.317 (inactive) | 0.764 (inactive) | 0.134 (inactive) | 0.49 | 0.196 | -0.0754 | 0.165 | 1.31
CC(C)[Si](C#C[Si](C(C)C)(C(C)C)C(C)C)(O[C@H](C)c1cn(Cc2ccccc2)nn1)C(C)C | 0.0406 | -0.182 (inactive) | -0.324 (inactive) | -0.0848 (inactive) | -0.624 (inactive) | 1.32 | -0.0405 | 0.709 | 0.5 | 0.372
O=C(NC1CC1)[C@@H]1c2ccccc2C(=O)N(C2Cc3ccccc3C2)[C@H]1c1ccc(CO)cc1 | 0.336 | 0.192 (inactive) | -0.994 (inactive) | 0.854 (inactive) | -0.987 (inactive) | -0.286 | 0.116 | 0.795 | 1.28 | 1.05
CC(C)(C)OC(=O)CC[C@]1(C(N)=O)N=C(c2ccc(OCCCO)cc2)O[C@H]1c1ccccc1 | 0.836 | -0.408 (inactive) | 0.304 (inactive) | -0.585 (inactive) | -0.121 (inactive) | 0.679 | 0.4 | -0.037 | 0.941 | -0.332
O=C1O[C@H](c2ccccc2)[C@H](c2ccccc2)N2[C@H]1[C@@H](C(=O)N1CCN(c3ncccn3)CC1)[C@]1(C(=O)Nc3ccc(C#CC4=CCCCC4)cc31)[C@H]2c1ccccc1OCCO | 0.406 | -3.34 (inactive) | -0.869 (inactive) | -0.581 (inactive) | -0.111 (inactive) | 0.895 | 0.772 | 0.0637 | 0.0096 | 1.79
CCCC1(C(=O)OC)C=C2C(=C(c3ccccc3)C(=O)C2C)CN1 (stereo not given) | 0.256 | -0.752 (inactive) | 0.153 (inactive) | -0.375 (inactive) | 0.966 (inactive) | 0.312 | 0.27 | 0.52 | 0.0656 | -0.599
C[N+](C)(C)CCCC[C@@H]1NC(=O)[C@@H]2C[C@H](C(=O)NCCCCCCNC(=O)CS)[C@H](c3ccc(O)cc3)N2C1=O | -0.387 | -0.195 (inactive) | -0.421 (inactive) | 0.0165 (inactive) | 1.45 (inactive) | 0.553 | -0.0963 | 0.296 | 0.461 | 0.586
COc1ccc(C(O)C2C=CC3C(=O)N(C)C(=O)C3N2NC(=O)OC(C)(C)C)c2ccccc12 (stereo not given) | 0.364 | -0.144 (inactive) | -0.0855 (inactive) | 1.58 (inactive) | -0.0415 (inactive) | 1.13 | -0.137 | 0.177 | 0.644 | -0.416
Cc1ccc(S[C@]2(C(=O)NCC(C)C)CC(=O)N(Cc3cc(C(F)(F)F)cc(C(F)(F)F)c3)[C@@H]2c2ccc(CO)cc2)cc1 | 0.226 | 0.52 (inactive) | -0.846 (inactive) | -0.0781 (inactive) | 1.02 (inactive) | -0.342 | 0.652 | 0.234 | 0.118 | 0.391
COCCOC(=O)N1C(=O)[C@@]2(c3ccccc31)[C@H](C(=O)N1CCc3cc(OC)c(OC)cc3C1)[C@H]1C(=O)O[C@H](c3ccccc3)[C@H](c3ccccc3)N1[C@@H]2c1ccc(O)cc1 | 0.622 | -3.5 (inactive) | -0.726 (inactive) | -0.0515 (inactive) | 2.99 (inactive) | 1.39 | -0.0889 | 1.06 | 1.31 | 1.96
O=C1O[C@@H](c2ccccc2)[C@@H](c2ccccc2)N2[C@@H](c3ccc(OCCO)cc3)[C@]3(C(=O)Nc4ccc(C#CCCO)cc43)[C@@H](C(=O)NC[C@H](O)c3ccccc3)[C@H]12 | 0.425 | -0.673 (inactive) | -0.703 (inactive) | -0.141 (inactive) | 0.119 (inactive) | 0.477 | 0.288 | 0.458 | 0.652 | 1.88
COc1cc(OC)c(C(O)C2C=CC3C(=O)NC(=O)C3N2Nc2ccccn2)cc1Br (stereo not given) | 0.364 | 0.996 (inactive) | -0.874 (inactive) | -0.326 (inactive) | -0.527 (inactive) | -0.118 | -0.0791 | -0.105 | 0.197 | 0.754
COCCCNC(=O)[C@@H]1c2ccccc2C(=O)N(Cc2ccccc2OC)[C@H]1c1ccc(CO)cc1 | 0.924 | -4.79 (inactive) | -2.25 (inactive) | -0.502 (inactive) | 0.715 (inactive) | -0.665 | -0.0136 | 0.825 | -0.206 | 2.03
